# Results: article PMC5540273 (PLoS ONE, 2017)
# What was measured:
# Conditions in all cases: concentration: 1 μM, replicates: in singlicate; n = 1
# DYRK1B = system: DYRK1B
# DYRK2 = system: DYRK2
# EGFR = system: EGFR
# EIF2AK1 = system: EIF2AK1
# EPHA1 = system: EPHA1
# EPHA2 = system: EPHA2
# EPHA3 = system: EPHA3
# EPHA4 = system: EPHA4
# EPHA5 = system: EPHA5
# EPHA6 = system: EPHA6
# EPHA7 = system: EPHA7
# EPHA8 = system: EPHA8
# EPHB1 = system: EPHB1
# EPHB2 = system: EPHB2
# EPHB3 = system: EPHB3
# EPHB4 = system: EPHB4
# EPHB6 = system: EPHB6
# ERBB2 = system: ERBB2
# ERBB3 = system: ERBB3
# ERBB4 = system: ERBB4
# 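Note: KINOMEscan kinase panel screen.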
SMILES,%Inh (DYRK1B),%Inh (DYRK2),%Inh (EGFR),%Inh (EIF2AK1),%Inh (EPHA1),%Inh (EPHA2),%Inh (EPHA3),%Inh (EPHA4),%Inh (EPHA5),%Inh (EPHA6),%Inh (EPHA7),%Inh (EPHA8),%Inh (EPHB1),%Inh (EPHB2),%Inh (EPHB3),%Inh (EPHB4),%Inh (EPHB6),%Inh (ERBB2),%Inh (ERBB3),%Inh (ERBB4)
CCn1c(-c2nonc2N)nc2c(C#CC(C)(C)O)ncc(OCCCCN)c21.O=C(O)C(F)(F)F.O=C(O)C(F)(F)F [GSK507274],0%,8%,9%,27%,20%,43%,38%,8%,0%,20%,0%,3%,0%,0%,27%,29%,6%,5%,0%,41%
c1ccc(Oc2ccc(Nc3ccnc4cc(-c5ccc(CNCCN6CCOCC6)o5)ccc34)cc2)nc1 [GW567145],0%,15%,39%,0%,72%,12%,17%,0%,0%,0%,0%,7%,0%,5%,0%,0%,98%,44%,98.4%,7%
CN(C)S(=O)(=O)c1cc(-c2ccc3nccc(-c4cccc(S(N)(=O)=O)c4)c3c2)cnc1N [GSK1669921],0%,44%,18%,8%,10%,9%,0%,20%,0%,18%,15%,27%,31%,0%,11%,16%,25%,15%,0%,0%
Cn1cc(-c2ccc3c(c2)CCN3C(=O)Cc2cccc(Cl)c2)c2c(N)ncnc21 [GSK2606590],0%,5%,2%,89%,11%,10%,0%,0%,0%,17%,13%,34%,15%,0%,9%,8%,86%,5%,0%,0%
Fc1ccc(-c2ncn(C3CCNCC3)c2-c2ccnc(Oc3ccc(-c4ccccc4)cc3)n2)cc1 [SB-245391],25%,36%,3%,12%,19%,0%,0%,19%,9%,17%,3%,8%,10%,6%,16%,17%,15%,62%,33%,6%
Cn1cc(-c2ccc3c(c2)CCN3C(=O)Cc2cccc(F)c2)c2c(N)ncnc21 [GSK2603358],1%,4%,35%,87%,16%,0%,0%,7%,0%,15%,7%,11%,0%,0%,13%,16%,98.7%,40%,0%,12%
Cl.Cl.NCC(NCc1ccc(-c2ccnc3[nH]ccc23)s1)c1ccccc1 (centres unmarked) [GSK1321565],25%,80%,24%,0%,24%,0%,0%,0%,0%,0%,0%,0%,13%,0%,5%,7%,27%,0%,19%,11%
O=C(Nc1n[nH]c2nc(-c3ccc(O)cc3)ccc12)C1CC1 [SB-710363],65%,97.2%,0%,0%,0%,0%,16%,3%,0%,17%,0%,0%,0%,16%,0%,0%,38%,0%,94.6%,6%
O=C(Nc1cccc(Oc2ccc3nc(NC(=O)C4CC4)cn3n2)c1)c1ccccc1C(F)(F)F,12%,0%,82%,0%,35%,29%,3%,28%,0%,16%,0%,29%,6%,19%,7%,10%,31%,25%,52%,20%
Clc1ccc(-c2nn3ncccc3c2-c2ccnc(Nc3ccc4c(c3)OCCO4)n2)cc1 [GW829116],0%,0%,84%,0%,0%,0%,0%,12%,19%,34%,35%,3%,18%,13%,7%,0%,65%,32%,8%,84%
Oc1cc(Nc2ccnc3cc(I)ccc23)ccc1F [GW552771],0%,8%,32%,0%,94.8%,34%,48%,29%,0%,29%,0%,49%,39%,14%,4%,45%,24%,22%,0%,36%
O=C(Nc1ccccc1F)NC1CCN(c2ccnc(Nc3ccc(F)cc3)n2)CC1 [GSK1379800],12%,0%,47%,0%,0%,0%,0%,5%,0%,5%,0%,0%,17%,0%,11%,8%,18%,33%,3%,32%
Cl.NC(=O)c1cccc(Nc2nccc(Nc3ccc(Oc4c(Cl)cccc4Cl)c(Cl)c3)n2)c1 [GW659009],0%,6%,99.5%,13%,0%,0%,0%,0%,0%,0%,0%,6%,93.5%,0%,0%,0%,32%,92.5%,93.3%,93.9%
CC(C)c1nc(-c2cccc(NS(=O)(=O)c3c(F)cccc3F)c2F)c(-c2ccnc(Nc3ccc(N4CCOCC4)nc3)n2)s1 [GSK2008607],0%,16%,94.3%,66%,98.9%,86%,69%,74%,0%,94.7%,0%,99.4%,40%,0%,0%,0%,99%,92.1%,97.7%,97.7%
Nc1ncc(-c2cccnc2)c2scc(-c3ccc4c(c3)CCN4C(=O)Cc3ccccc3)c12 [GSK683281],27%,24%,16%,25%,13%,8%,0%,7%,0%,11%,19%,26%,21%,9%,12%,2%,98.1%,1%,0%,2%
COc1ccc(-c2coc3ccc(-c4nnc(SCc5ccc(OC)c(C(F)(F)F)c5)o4)cc23)cc1,0%,14%,0%,5%,0%,2%,0%,8%,18%,17%,19%,14%,26%,24%,20%,0%,16%,19%,28%,21%
Cn1cc(-c2[nH]c3cc(NC(=O)[C@H](N)C4CCCCC4)cc4c3c2C=NNC4=O)cn1,0%,92.3%,81%,0%,25%,1%,56%,11%,12%,14%,4%,10%,15%,0%,1%,0%,92.4%,64%,77%,36%

SMILES,%Inh (DYRK1B),%Inh (DYRK2),%Inh (EGFR),%Inh (EIF2AK1),%Inh (EPHA1),%Inh (EPHA2),%Inh (EPHA3),%Inh (EPHA4),%Inh (EPHA5),%Inh (EPHA6),%Inh (EPHA7),%Inh (EPHA8),%Inh (EPHB1),%Inh (EPHB2),%Inh (EPHB3),%Inh (EPHB4),%Inh (EPHB6),%Inh (ERBB2),%Inh (ERBB3),%Inh (ERBB4)
CC(=O)Nc1nc2cnc(Nc3cc(NC(=O)c4cccc(C5(C#N)CC5)c4Cl)ccc3C)nc2s1,67%,8%,0%,0%,70%,79%,50%,59%,3%,56%,0%,55%,10%,50%,10%,34%,64%,14%,7%,4%
COc1cc(Nc2nccc(-c3c(-c4cccc(NC(=O)c5c(F)cccc5F)c4)nn4ncccc34)n2)cc(OC)c1OC [GSK327238],33%,16%,100%,0%,86%,71%,42%,65%,0%,49%,9%,56%,35%,93%,0%,15%,97.4%,98.6%,96%,99.4%
Nc1n[nH]c2cnc(-c3ccccc3)cc12 [SB-642124],75%,88%,38%,4%,26%,16%,0%,12%,0%,6%,65%,51%,19%,40%,16%,18%,0%,0%,0%,24%
O=C(Nc1cccc(-c2nn3ccccc3c2-c2ccnc(Nc3cccc(C(F)(F)F)c3)n2)c1)c1c(F)cccc1F [GSK292658],1%,3%,98.2%,0%,5%,8%,0%,5%,0%,7%,0%,0%,2%,0%,5%,0%,25%,80%,0%,90%
CNC(=O)c1ccccc1Nc1nc(Nc2ccc(N3CCOCC3)cc2)ncc1Cl.Cl [GSK1576028],100%,99.1%,98.8%,0%,90.8%,53%,76%,29%,0%,65%,88%,40%,71%,23%,2%,46%,95.2%,79%,0%,93.4%
COc1cccc(C2=C(Nc3ccc(Cl)c(C(=O)O)c3)C(=O)NC2=O)c1 [SB-390769],100%,100%,24%,99.6%,1%,10%,0%,0%,0%,2%,0%,15%,0%,23%,10%,10%,100%,28%,5%,0%
COC(=O)Nc1nc2cc(Oc3ccc(NC(=O)Nc4cc(C(F)(F)F)ccc4F)cn3)ccc2[nH]1.Cl.Cl [GW681170],12%,0%,12%,5%,64%,92.3%,47%,81%,43%,91%,82%,98.2%,63%,78%,12%,55%,86%,22%,2%,2%
CN1CCN(Cc2cccc(-c3ccc4c(Nc5ccc(Oc6ccccc6)cc5)ccnc4c3)c2)CC1 [GW578342],13%,0%,87%,0%,0%,4%,3%,0%,0%,7%,0%,0%,25%,16%,7%,10%,87%,62%,99.1%,55%
Cc1cccc(Nc2nc(N[C@H]3CCNC3)ncc2C(N)=O)c1.Cl [GSK2197149],12%,32%,50%,22%,0%,0%,45%,8%,0%,7%,10%,15%,27%,0%,12%,0%,0%,13%,0%,23%
O=C(Nc1n[nH]c2cc(-c3ccoc3)ccc12)C1CC1 [SB-738481],23%,75%,6%,0%,13%,0%,0%,5%,2%,9%,0%,31%,0%,0%,0%,5%,10%,0%,0%,0%
C[C@@H](Oc1cc(-n2cnc3cc(-c4ccnc(NCCS(C)(=O)=O)c4)ccc32)sc1C(N)=O)c1ccccc1Cl [GSK907232],0%,15%,35%,1%,9%,16%,0%,10%,0%,23%,6%,23%,19%,0%,10%,3%,60%,0%,0%,0%
COc1ccc(CNC(=O)NC2CCN(c3ccnc(Nc4ccc(F)cc4)n3)CC2)cc1 [GSK1379788],0%,0%,13%,0%,7%,1%,1%,0%,0%,0%,0%,0%,1%,0%,0%,7%,38%,34%,10%,25%
CCS(=O)(=O)c1ccc(OC)c(Nc2nccc(-c3c(-c4cccc(NC(=O)c5c(F)cccc5F)c4)nn4ncccc34)n2)c1 [GSK326180],0%,16%,99.3%,0%,23%,0%,12%,100%,0%,100%,5%,24%,15%,12%,100%,12%,16%,99.3%,0%,100%
COc1cc(Nc2nccc(N3CCC(NC(=O)Nc4cccc(C(C)=O)c4)C3)n2)cc(OC)c1OC (centres unmarked) [GSK1379753],67%,21%,22%,0%,5%,0%,0%,3%,0%,8%,11%,16%,18%,0%,13%,6%,88%,2%,0%,19%
Cc1cccc(NC(=O)Nc2ccc(Oc3ncnc4ccn(C)c34)cc2)c1,9%,0%,1%,0%,0%,0%,17%,0%,9%,28%,18%,0%,6%,0%,21%,0%,91%,49%,0%,12%
Cl.Cl.NCC(C(=O)Nc1cc(Br)c(-c2ccnc3[nH]ccc23)s1)c1ccccc1 (centres unmarked) [GSK1269851],33%,78%,27%,0%,83%,4%,48%,28%,0%,32%,0%,13%,0%,0%,27%,42%,1%,5%,0%,52%
CC(=O)N1CCN(c2ccc(Nc3nccc(-c4sc(C(C)C)nc4-c4cccc(NS(=O)(=O)c5cccc(Cl)c5)c4)n3)cn2)CC1 [GSK1660437],0%,11%,86%,19%,71%,3%,0%,0%,99.6%,32%,0%,29%,21%,0%,0%,0%,97.7%,82%,92%,40%
